Hits are enriched below; roughly 19% of the tested compounds scored in any of these assays.
HT1080NT lethal: kills 2HG-producing HT-1080-NT fibrosarcoma cells; HT-1080-NT fibrosarcoma viability, CellTiter-Glo ATP luminescence, 48 h; Potency, µM (titrated, usually from 46.1 µM), for the others: top-dose activity, negative = less viability, hits mostly cytotoxic; 1.6% of 360,000 active;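 also: NT is the 2HG producing partner of a matched IDH1 knockdown line; 0% = DMSO-treated cells and -100% = media-only wells without cells; nearly all actives have a fitted effect of over 55% in size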
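Viability of the 2HG-overproducing fibrosarcoma line after 48 hours of compound exposure at 37 degrees C was determined by luminescence with CellTiter-Glo, and concentration-effect curves were then fitted and categorized.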
KB-3-1 tox: KB-3-1 parental cell cytotoxicity; AID 1347075; Potency, µM (top dose mostly 46.1 µM), actives largely listed as cytotoxic; KB-3-1 viability, CellTiter-Glo ATP luminescence, 72 h; 1.4% of 400,000 active; also: nearly all actives have a fitted effect of over 60% in size
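KB-3-1 parental drug-naive adenocarcinoma cells in DMEM/10% FBS, incubated 72 h at 37 C with pin-transferred compounds across a concentration series. Viability by CellTiter-Glo luminescence; concentration-response curves fitted after normalization.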
TDP1 cell noCPT: qHTS for Inhibitors of human tyrosyl-DNA phosphodiesterase 1 (TDP1): qHTS in cells in absence of CPT; DT40 Tdp1-/- hTDP1 cells, no CPT, ATP luminescence, 48 h; Potency, µM (highest dose often 46.2 µM), inactives show at the top dose activity change, negative = growth inhibition, usual class: inhibitors; 15% of 420,000 active; AID 686978, 2013; also: nearly all actives have a fitted effect of over 55% in size
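Readout: luminescence from CellTiter-Glo after 30 min in the dark at RT. Cells: DT40 Tdp1-/- with stable hTDP1, 400/well. Exposure: compounds alone, ≥48 hr, 37 °C.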
DT40 TDP1 CPT: DT40-hTDP1 cell growth loss with CPT; chicken DT40 Tdp1-/-;hTDP1 cells + 20 nM CPT, ATP luminescence, 48 h; Potency, µM (top dose mostly 46.2 µM), for the others: at the top dose activity change, negative = growth inhibition, hits mostly inhibitors; 12% of 420,000 active; also: nearly all actives have a fitted effect of over 55% in size
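Chicken DT40 Tdp1-/- cells stably complemented with human TDP1 were seeded at 400 cells/well in medium containing 20 nM camptothecin, exposed to pin-transferred compounds, and grown at 37 °C for at least 48 hr. Viability was read as ATP luminescence.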
HT1080 IDH1KD tx: toxicity to HT-1080 IDH1 knockdown cells (counter line); Potency, µM (series often up to 46.1 µM), for the others: top-dose activity, negative = toxicity, actives largely listed as cytotoxic; 2% of 360,000 active; HT-1080 IDH1 knockdown viability, ATP luminescence, 48 h;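 also: 0% = DMSO wells and -100% = cell-free medium wells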
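Using the IDH1-knockdown HT-1080 line run in the same batch and compound series as the NT line, viability after 48 h at 37 °C was determined by CellTiter-Glo luminescence and expressed as % activity.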
KB-V1 cytotox: kills drug-selected multidrug resistant KB-V1 cells; KB-V1 MDR cells viability, CellTiter-Glo, 72 h; Potency, µM (series often up to 46.1 µM), most hits filed as cytotoxic; 3.4% of 400,000 active; AID 1347076; also: nearly all actives have a fitted effect of over 60% in size
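Readout: CellTiter-Glo luminescence, 10 min after addition. Cells: KB-V1 MDR subline, 72 h at 37 degrees C with compound. Analysis: corrected, normalized data fitted to concentration-effect curves.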
Active calls of the source: *; i = inactive; ? = inconclusive; · = no result given; [ ] = dose if it differs, or a comment. Calls follow the shape of the dose curve; as a rule, active = well fitted curve in the direction sought with a large enough effect; inconclusive = small, poorly fitted or top-dose-only effect, or another doubt; inactive = no such curve, though single readings can be large; an effect the other way counts as inactive or inconclusive. Unless noted, % is scaled to controls: 0 for no effect and ±100 for the full control effect; potency is read from the fitted curve at half-maximal effect.

SMILES	HT1080NT lethal	KB-3-1 tox	TDP1 cell noCPT	DT40 TDP1 CPT	HT1080 IDH1KD tx	KB-V1 cytotox
CCOC(=O)c1c(NC(=O)OC)sc2c1CCC2	-2%	i	-1%	-9%	1%	i
COc1cccc(C(NC(C)=O)c2nc(-c3cccc(C(C)C)c3)cs2)c1 (configuration not stated)	-22%	i	?	?	-27%	i
CCC1CCCCN1C(=O)Cn1c(=O)n(CCCCCC(=O)NCc2ccccc2Cl)c(=O)c2sccc21 (configuration not stated)	·	·	18µM*	?	·	·
COC(=O)C1=CN(c2ccc(OC)cc2OC)C(N)=C(C#N)C1c1ccc(OC)cc1 (configuration not stated)	?	i	21µM*	?	?	?
CC(=O)c1ccc(N2CCN(c3ncnc4c3c(-c3ccccc3)cn4-c3ccc(C)c(Cl)c3)CC2)cc1	·	·	9%	-2%	·	·
CCC(CC)C(=O)Nc1cccc(C(=O)Nc2ccc(S(=O)(=O)Nc3ccc(C)cc3)cc2)c1	?	?	?	21µM*	?	?
O=C(c1cc(Cl)ccc1F)N1CCCC(Nc2ccc3c(c2)OCCO3)C1 (configuration not stated)	0%	i	?	?	-2%	?
O=C(Nc1ccccc1)c1cc2ccccc2s1	?	i	-24%	1%	-20%	i
CC1(OC(=O)CCc2ccccc2)C(=O)C=C2C=C(c3ccc(C#N)cc3)N(c3ccccc3)C=C2C1=O (configuration not stated)	-4%	i	13µM*	?	-3%	i
O=C(Cn1ncc2c(=O)oc3ccccc3c21)NCc1cccnc1	-2%	i	9.2µM*	1.3µM*	-4%	?
CCN1/C(=C/c2ccc3ccccc3[n+]2CCCS(=O)(=O)[O-])C=Cc2cc(C)ccc21	-14%	i	?	?	-17%	i
O=C(CNC(=O)C1CCCCC1)Nc1cc(Cl)ccc1Cl	-10%	i	-24%	-6%	0%	21µM*
S=C(Nc1ccccc1Cl)Nc1ccc(Cl)cc1Cl	10%	i	?	-12%	15%	i
Cc1cccc(C)c1NC(=O)c1sccc1SCc1cccc(C(F)(F)F)c1	2%[9.24 µM]	?	18µM*	16µM*	?	?
COc1ccc(C(=O)c2c(C)c3ccccc3n2CC(O)CNC(C)C)cc1 (configuration not stated)	?	?	23µM*	?	?	?
CCC(C)(C)NC(=O)C(c1ccc(F)cc1)N(Cc1ccco1)C(=O)c1snc(C(N)=O)c1N (configuration not stated)	?	i	-37%	?	?	?
COc1ccc(-c2cc(-c3ccc(O)cc3)nc(N)c2C#N)cc1	-11%	i	23µM*	?	0%	i
Cc1nnc(NC(=O)c2sc3nc(-c4cccs4)cc(C(F)(F)F)c3c2N)s1	-23%	i	?	?	-5%	13µM*
COc1ccc(N2CC(NC(=O)COc3cccc(C)c3)CC2=O)cc1OC (configuration not stated)	·	i	21µM*	-28%	·	i
Cn1cnc(S(=O)(=O)N2CCN(C(c3ccc(F)cc3)c3ccc(F)cc3)CC2)c1	?	i	-4%	-30%	-14%	i
COc1cccc(C(=O)NC2CC(C)(C)Cc3c2cnn3-c2cccc(F)c2)c1OC (configuration not stated)	-14%	i	18µM*	23µM*	-17%	i
CCOc1ccc(NC(=O)C(Cc2ccccc2)N2C(=O)c3cccc4cccc(c34)C2=O)cc1 (configuration not stated)	-18%	?	8.2µM*	12µM*	-20%	?
CCCN1CCN(CCCNC(=O)c2cc3c(s2)-c2c(C)cccc2OC3)CC1	23µM*	?	26µM*	23µM*	18µM*	i
O=C(Nc1nccs1)[C@@H]1CC=C[C@@H]2CCN(C3CC3)C(=O)[C@@H]21	·	i	-8%	-6%	·	i
Cc1cccc(N2CCN(C(=O)c3ccc4nc(N5CCC(C)CC5)sc4c3)CC2)c1C	·	?	16µM*	21µM*	·	?
SMILES	HT1080NT lethal	KB-3-1 tox	TDP1 cell noCPT	DT40 TDP1 CPT	HT1080 IDH1KD tx	KB-V1 cytotox
CCCC(=O)Nc1ccc2oc(=O)ccc2c1	13%	i	-1%	-9%	10%	i
Cc1ccc(OC(C)C(=O)Nc2ccccc2C(=O)N2CCN(C)CC2)cc1 (configuration not stated)	-1%	i	-18%	-7%	-4%	i
Oc1ccccc1/C=N/Nc1ncc(Br)cn1	-2%	?	7.3µM*	9.2µM*	?	?
COc1ccc(C(=Cc2ccccc2)C(=O)O)cc1	-1%	i	-12%	10%	4%	?
O=C(O)CC(NC(=O)/C(=C/c1ccccc1)NC(=O)c1ccccc1)c1ccccc1 (configuration not stated)	5%	i	0%	7%	-1%	i
CCN(CC)S(=O)(=O)c1ccc2oc(C(=O)NCCCN3CCOCC3)c(C)c2c1	9%	i	-4%	1%	0%	i
O=C(N/N=C/c1cc2c3c(c1O)CCCN3CCC2)c1ccccc1O	?	4.1µM*	4.6µM*	3.7µM*	?	?
Cc1ccc(C)c2sc(NC(=O)c3ccc(N4CCCCC4)c([N+](=O)[O-])c3)nc12	11%	i	23µM*	?	6%	i
CC(O)(c1cccc(F)c1)c1nc(-c2ccc(Cl)cc2)cs1 (configuration not stated)	?	i	?	?	?	i
O=C(NC1CCC(O)CC1)c1ccc(-c2ccc([N+](=O)[O-])cc2)o1 (configuration not stated)	-9%	i	16µM*	16µM*	0%	i
Cc1cc(C)c(Cn2c(=O)n(Cc3ccccc3)c(=O)c3c(C)c(C)sc32)c(C)c1	·	i	-9%	-19%	·	i
O=C(CN1CCOCC1)Nc1ccc(-c2nc3ccccc3[nH]2)cc1	1%	i	-1%	-12%	-2%	?
COc1cccc(CN2C(=O)c3ccccc3C2C(=O)NCCc2ccccc2)c1 (configuration not stated)	·	i	-25%	?	·	i
